Test results as given in the OligoGym collection.

Biological target: C20orf54
Test: pooled miR-30 sensor sort-seq; sequence = guide strand
Details: shRNA
Also: reference of the scale not given here.

Sequence | sensor-assay potency score (higher = more potent)
TTACTCTCCAACTAGTGGGCTT | -0.23
TCAGTGACATTGACGCAGGTAG | -0.422
ATCTCAGTGACATTGACGCAGG | -1.25
TATCTCAGTGACATTGACGCAG | 0.229
TTGCAGAAGTCCGCGGACGAGA | -1.3
TATCGTTATCTGCTTGTCTTGT | 0.0273
TTCCCTTCTAACACCCTTGGGC | 0.125
TGAAGAGGTGCAGTCCACCAGG | -0.698

Biological target: C21orf70
Test: as above
Details: shRNA

Sequence | sensor-assay potency score (higher = more potent)
TTGAGCCCCACAACCGACCAGA | -0.652
TTTATTGAGCCCCACAACCGAC | -1.2
TTCTGCACCAAGGCGCTGGGGT | -0.84
TTGGTGTTGATGAACGCCCAGT | -0.833
TTCGATTTTCTGCAACCATTGC | -1.09
ATTTTCTGCAACCATTGCTCAC | -1.16
TTTTCTGCAACCATTGCTCACG | -0.501
TTCTTGGGCAAAACGGTCTTGG | -0.889
TCTTCCAGCTGCATCTGCCGGG | -0.496
TCCAGCTTCTGCACCAAGGCGC | -0.982
TTGCTCACGCCTCAGCTTCATT | -1.27
TTTTATGGCTTCGATTTTCTGC | -0.59
